# Sm TGR block: inhibitors of Schistosoma mansoni thioredoxin glutathione reductase; Q962Y6; purified TGR, DTNB reduction, TNB absorbance 405 nm; Potency, µM (highest dose often 114 µM), for inactives: at the top dose activity change, negative = inhibition, most hits filed as inhibitors; 360,000 compounds, 3% hits; note: % is set by controls: 0 for no effect and ±100 for the full control effect; nearly all actives have a fitted effect of over 60% in size
#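 TGR 20 nM + NADPH 100 uM (dispensed conc.), cpd preinc 15 min RT; start with NADPH (500 uM addition) then DTNB (15 mM addition). Kinetic TNB absorbance, 405 nm filter. Four-parameter Hill fit across titration.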
# SARS PLpro yeast: SARS-CoV PLP inhibition in yeast; S. cerevisiae expressing SARS-CoV PLpro, growth rescue; Potency, µM (highest dose often 32.9 µM), inactives show top-dose activity, positive = growth rescue, usual class: activators; 330,000 compounds, 0.19% hits; AID 485353; calls by dose curve; note: 0% is about no effect; nearly all actives have a fitted effect of over 55% in size
# Pf growth 48h: P. falciparum growth inhibition at 48 hours (one generation); 310,000 compounds, 5.9% hits; P. falciparum luciferase growth in erythrocytes, 48 h; Potency, µM (series often up to 28.7 µM), without a hit: top-dose activity change, negative = inhibition, hits mostly inhibitors; note: % is set by controls: 0 for no effect and ±100 for the full control effect
#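 Read-out is firefly luciferase luminescence from an integrated reporter in P. falciparum, so falling signal marks reduced parasite growth. Infected erythrocytes were at 2% hematocrit and 0.1% parasitemia (final) in Albumax-supplemented RPMI 1640.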
# Pf growth 96h: P. falciparum growth inhibition at 96 hours | P. falciparum luciferase reporter growth, 96 h | 320,000 compounds, 6.9% hits | AID 504834 | Potency, µM (titrated, usually from 28.7 µM), without a hit: at the top dose activity change, negative = inhibition, actives largely listed as inhibitors; note: % is set by controls: 0 for no effect and ±100 for the full control effect
#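 P. falciparum expressing integrated firefly luciferase grown in erythrocytes (2% hematocrit, 0.05% parasitemia final) with compounds for 96 hours at 37 C, 5% CO2. Growth inhibition read as loss of luminescence after adding luciferase detection reagent.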
# * marks the source's active call; other numbers are inactive results; ? = inconclusive; nt = no result given. This is a sample that favours compounds with a hit; in the whole collection about 12% have one here. Unless noted, calls come from the whole dose curve; as a rule, active = well fitted curve in the direction sought with a large enough effect; inconclusive = small, poorly fitted or top-dose-only effect, or another doubt; inactive = no such curve, though single readings can be large; an effect the other way counts as inactive or inconclusive. Potency is the fitted concentration of half-maximal effect.
SMILES,Sm TGR block,SARS PLpro yeast,Pf growth 48h,Pf growth 96h
Oc1ccccc1Oc1ncc(Br)c(Cl)n1,35µM*,-2%,?,?
COCC(C)OC(=O)/C(C#N)=C\c1coc2ccc(C)cc2c1=O (centres undefined),18µM*,-12%,77%,26%
Cc1ccc(-c2noc(CNC(=O)c3ccc(C)c(Cl)c3)n2)cc1,1%,nt,nt,nt
Cc1oc(-c2ccc(Cl)cc2)nc1CS(=O)CC(=O)NCc1ccccc1 (centres undefined),0%,-5%,5%,45%
CCSc1nc2sc3c(c2c(=O)n1-c1ccccc1C)CCN(C)C3,?,1%,5.2µM*,1.5µM*
CCCCn1c(C2CCCCC2)nc2cc3[nH]c(=O)c(C(C)C)nc3cc21,2%,-1%,-8%,9.3µM*
CC1CN(c2ccccc2)c2nc3c(c(=O)[nH]c(=O)n3C)n2C1 (centres undefined),89µM*,-1%,-3%,-3%
O=C(NCc1ccco1)c1cccc2c1C(=O)c1ccc(/C=C/c3ccccc3)cc1S2(=O)=O,nt,-5%,nt,nt
CN(C)S(=O)(=O)N1CCC(n2nccc2NC(=O)CCc2ccccc2)CC1,5%,?,9%,25%
Cc1cc(C)c([C@@H]2C[C@H]3CN(C4CCCC4)C(=O)[C@]34CCCN24)c(-n2cccn2)c1,-10%,-1%,?,?
CCCC(=O)Nc1cc(-c2nnc3c4ccccc4c(C)nn23)ccc1C,1%,nt,nt,nt
O=C(Nc1cccc(C(=O)N2CCCc3ccccc32)c1)c1ccccc1,-11%,-6%,?,4.7µM*
O=C(C[n+]1cc(-c2ccc(Br)cc2)n2c1CCCCC2)c1ccccc1,8%,1%,1.7µM*,?
C=CCNc1oc(COc2ccc(C)cc2)nc1C#N,-6%,0%,nt,6.6µM*
CCOC(=O)C1(CCCc2ccccc2)CCN(C(=O)C2CCCN(C(N)=O)C2)CC1 (centres undefined),-4%,-1%,?,13µM*
Cc1ccc(-c2cc(C(=O)NCc3ccc4c(c3)OCO4)[nH]n2)c(O)c1C,-1%,7%,0%,12µM*
Cc1cc2c(cc1C)CSC(c1c(O)ccc3ccccc13)SC2,-8%,-54%,12µM*,nt
O=C(C1=C[C@@H](c2coc3ccccc3c2=O)C[C@@H](OCCCCO)O1)N1CCN(Cc2ccccc2)CC1,48%,-1%,?,?
CCCCN(C)C(=O)c1ccc(CS(=O)(=O)c2ccccc2C)o1,25µM*,24%,12%,10%
O=S(=O)(c1ccccc1)N1C2CCC1CC(O)(c1cccnc1)C2 (centres undefined),-4%,2%,4%,2.3µM*
CCOC(=O)c1c(NC(=O)CCCOc2ccc(C)cc2)sc2c1CCC(C)C2 (centres undefined),9%,nt,nt,nt
O=C(COC(=O)COc1ccc2ccccc2c1)Nc1cc(C(F)(F)F)ccc1N1CCOCC1,-1%,-15%,-5%,6%
CCOc1ccc(/C=N/NC(=O)c2ccc(CSc3nc4ccccc4[nH]3)cc2)cc1,-12%,-6%,6%,0%
CCOc1ccc(Cl)cc1CNCCCSc1nnnn1C,1%,nt,nt,nt
COc1ccc(Cl)cc1NC(=O)c1cc(S(=O)(=O)N(C)Cc2ccccc2)ccc1F,2%,nt,nt,nt
SMILES,Sm TGR block,SARS PLpro yeast,Pf growth 48h,Pf growth 96h
CC(=O)Nc1ccc(S(=O)(=O)N(C)CC(=O)OCC(=O)N2CCCCCC2)cc1,6%,-1%,?,37%
O=[N+]([O-])c1ccc(Sc2nc3ccccc3o2)c([N+](=O)[O-])c1,4µM*,-37%,nt,?
COc1ccc(N=C2SC(CC(=O)Nc3ccc(OC)cc3OC)C(=O)N2C)cc1 (centres undefined),-4%,-2%,-13%,5%
Cc1ccc(Oc2nc(CN3CCOCC3)nc3sc4c(c23)CCC(C)C4)cc1 (centres undefined),-19%,-54%,?,?
Cc1cc(C)cc(NC(=O)C(Sc2ncnc3ccccc23)c2ccccc2)c1 (centres undefined),-3%,9%,12µM*,3.3µM*
Cc1ccc(NC(=O)C2CCCN(c3ncnc4onc(C)c34)C2)c(Cl)c1 (centres undefined),5%,nt,nt,nt
Cc1c(CN2CCCC(C(=O)Nc3cccc(-n4cccn4)c3)C2)cnn1C (centres undefined),-14%,0%,-25%,13µM*
C=CC[C@H]1CC(Cc2ccccc2)=C[C@H](CC=C)N1,-9%,-9%,0.23µM*,0.074µM*
O=C(Cn1nnc(-c2ccccc2)n1)N/N=C/c1cc([N+](=O)[O-])c(Cl)cc1Cl,-3%,?,14%,31%
Cc1cc(SCNC(=O)c2ccccc2)nc(C(C)C)n1,11µM*,19%,7%,0%

# Assay outcomes from PubChem.
